The record followed here is PubChem BioAssay (EPA / NIEHS).

Common to all, as to details: primary human HUVEC with PBMC; actives raise or lower the signal
Read-out in test [1]: Monocyte Chemoattractant Protein-1 (MCP1), CCL2 (gene 6347)
The experiment in a line: BSK_LPS_MCP1: BioMAP Diversity Plus: LPS Assay for Monocyte Chemoattractant Protein-1 (MCP1) Biomarker Activity (AID 2283081).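 As to AC50: co-culture stimulated with LPS; secreted MCP-1 protein quantified by ELISA in culture supernatant.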 A digest of the protocol:
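Secreted MCP-1 read by ELISA at 24 h post-dosing in an LPS-activated co-culture of endothelial cells with peripheral blood mononuclear cells. Fits run in both directions, DMSO as baseline; parallel SRB staining tracks overt cytotoxicity.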

Test [2] can be described thus: BSK_LPS_PGE2: BioMAP Diversity Plus: LPS Assay for Prostaglandin E2 (PGE2) Biomarker Activity (AID 2283082).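 As to AC50: secreted prostaglandin E2 measured by ELISA in LPS-stimulated co-culture.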 A digest of the protocol:
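PGE2 release measured by ELISA in an LPS-activated co-culture of human umbilical vein endothelial cells and peripheral blood mononuclear cells, read at 24 h post-dosing. DMSO served as baseline for bidirectional curve fitting.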

Read-out in test [3]: Macrophage colony-stimulating factor (MCSF), CSF1 (gene 1435)
The experiment in a line: BSK_LPS_MCSF: BioMAP Diversity Plus: LPS Assay for Macrophage colony-stimulating factor (MCSF) Biomarker Activity (AID 2283083). A digest of the protocol:
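Bidirectional fitting against DMSO was applied to M-CSF levels read by ELISA at 24 h post-dose. The system pairs human umbilical vein endothelium with peripheral blood mononuclear cells; parallel SRB staining tracked cytotoxicity.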

Read-out in test [4]: Tissue Factor, F3 (gene 2152)
The experiment in a line: BSK_LPS_TissueFactor: BioMAP Diversity Plus: LPS Assay for Tissue Factor Biomarker Activity (AID 2283084). A digest of the protocol: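 Compound was added to an endothelial cell/PBMC co-culture, and after 24 h tissue factor (CD142) was read by ELISA. Gain or loss of signal was fitted against a DMSO baseline, and parallel SRB staining (560 nm) tracked overt cytotoxicity.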

Read-out in test [5]: Tumor necrosis factor (Homo sapiens) (UniProt P01375)
As to the kind of experiment: BSK_LPS_TNFa: BioMAP Diversity Plus: LPS Assay for Tumour Necrosis Factor alpha (TNFa) Biomarker Activity (AID 2283085).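 As to AC50: TNFa protein level quantified by ELISA in the co-culture.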 A digest of the protocol:
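TNFa was quantified by ELISA in LPS-activated co-cultures of human endothelial cells and PBMC, 24 h post-dosing. Both increases and decreases versus DMSO were fitted.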

Read-out in test [6]: Vascular cell adhesion molecule 1 (VCAM1), VCAM1 (gene 7412)
The experiment in a line: BSK_LPS_VCAM1: BioMAP Diversity Plus: LPS Assay for Vascular cell adhesion molecule 1 (VCAM1) Biomarker Activity (AID 2283086). A digest of the protocol:
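VCAM-1 quantified by ELISA in an LPS-activated co-culture of human endothelial cells and peripheral blood mononuclear cells, read 24 h post-treatment. Fitted in both directions versus DMSO; parallel SRB staining flags overt cytotoxicity.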

Read-out in another test: CD38, CD38 (gene 952)
As to the kind of experiment: BSK_SAg_CD38: BioMAP Diversity Plus: SAg Assay for CD38 Biomarker Activity (AID 2283087). A digest of the protocol: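 CD38 quantified by ELISA (fluorescence) in a superantigen-activated endothelial cell–PBMC co-culture at 24 h post-dose. Activity fitted in both directions relative to DMSO; parallel SRB and Alamar Blue cytotoxicity read-outs.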

Read-out in a further test: CD40, CD40 (gene 958)
The experiment in a line: BSK_SAg_CD40: BioMAP Diversity Plus: SAg Assay for CD40 Biomarker Activity (AID 2283088). A digest of the protocol:
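CD40 is measured by fluorescence ELISA in an endothelial/PBMC primary human co-culture at 24 h post-dose. Fitting is bidirectional, DMSO baseline. Parallel SRB staining (560 nm) flags cytotoxicity.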

Read-out in the next test: CD69, CD69 (gene 969)
As to the kind of experiment: BSK_SAg_CD69: BioMAP Diversity Plus: SAg Assay for CD69 Biomarker Activity (AID 2283089).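 As to AC50: cell surface CD69 protein quantified by ELISA with fluorescence detection.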 A digest of the protocol:
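ELISA, fluorescence read-out: CD69 on human umbilical vein endothelial cell + PBMC co-culture, 24 h post-dosing. Gain or loss of signal fitted bidirectionally against DMSO baseline.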

Read-out in test [7]: Monocyte Chemoattractant Protein-1 (MCP1), CCL2 (gene 6347)
As to the kind of experiment: BSK_SAg_MCP1: BioMAP Diversity Plus: SAg Assay for Monocyte Chemoattractant Protein-1 (MCP1) Biomarker Activity (AID 2283090). A digest of the protocol: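 Values derive from bidirectional fitting of ELISA-measured MCP1 against DMSO controls. Readings were taken 24 h after dosing human vascular endothelial cells co-cultured with peripheral blood mononuclear cells under superantigen stimulation.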

As a reminder, the AC50 is the concentration at which the activity in the assay is half-maximal.

Where “and” joins values, the source holds several entries; their conditions need not be identical. Equal entries are not always repeated. Where a structure was tested more than once in an assay, its records may differ in their call. Calls of active or inactive are those of the source. The calls were made as follows: active = hit-call score of the fitted dose curve at least 0.9, where 1 is the maximum; inactive = score below 0.9.

Chain of Tumor necrosis factor (Homo sapiens) (P01375 whole entry, looked up): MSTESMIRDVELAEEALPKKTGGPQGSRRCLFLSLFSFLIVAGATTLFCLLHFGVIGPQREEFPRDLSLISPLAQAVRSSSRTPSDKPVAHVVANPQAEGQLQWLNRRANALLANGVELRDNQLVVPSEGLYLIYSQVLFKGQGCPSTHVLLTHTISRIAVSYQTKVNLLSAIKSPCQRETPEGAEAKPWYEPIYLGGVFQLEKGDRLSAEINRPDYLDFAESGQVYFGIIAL

As for `Nc1ccc(-c2ccc(N)cc2)cc1`, the outcome was “inactive” in test [1]; “inactive” in test [3]; “inactive” in test [4]; “inactive” in test [5]; “inactive” in test [6]; “inactive” in the test with CD38, CD38 (gene 952). Further, the outcome with CD40, CD40 (gene 958) was “inactive”; with CD69, CD69 (gene 969), “inactive”; in test [7], “inactive”. For the same compound, in test [2], the AC50 was 8.27 µM (active).

As to `O=NN(c1ccccc1)c1ccccc1`, the outcome in test [1] was “inactive”; in test [3], “inactive”; in test [4], “inactive”; in test [6] it was “inactive”; with CD38, CD38 (gene 952), “inactive”; with CD40, CD40 (gene 958), “inactive”. In addition, the outcome is “inactive” with CD69, CD69 (gene 969) and “inactive” in [7]. The concentration at half-maximal activity (AC50) in [2] is 2.14 µM (active); in [5], 3.97 µM (active).

Regarding `CCCN(CCC)N=O`, the result in [1], in [2], in test [3], in test [4], in test [5] and in test [6] was inactive. Also, the outcome is “inactive” in the test with CD38, CD38 (gene 952); “inactive” with CD40, CD40 (gene 958); “inactive” with CD69, CD69 (gene 969); “inactive” in test [7].

Turning to `CC(c1ccc(O)cc1)(c1ccc(O)cc1)c1ccc(O)cc1`, the AC50 is 20 µM (active) in [1]; 34.6 µM (active) in [2]; 26.4 µM (active) in test [3]; 32.6 µM (active) in [5]; 16.2 µM (active) in test [6]; 24.5 µM (active) in the test with CD38, CD38 (gene 952). Moreover, the AC50 was 20.5 µM (active) with CD40, CD40 (gene 958); 20 µM (active) with CD69, CD69 (gene 969); 25.9 µM (active) in test [7]. The result in [4] was inactive.

With `O=S(=O)(O)C(F)(F)C(F)(F)C(F)(F)C(F)(F)F`, the outcome in [1], in test [2], in [3], in [4], in test [5] and in [6] was inactive. In addition, the outcome in the test with CD38, CD38 (gene 952) is “inactive”; with CD40, CD40 (gene 958), “inactive”; with CD69, CD69 (gene 969), “inactive”; in test [7] it was “inactive”.

As for `NS(=O)(=O)C(F)(F)C(F)(F)C(F)(F)C(F)(F)C(F)(F)C(F)(F)C(F)(F)C(F)(F)F`, the AC50 in test [1] was 55.7 µM (active) and 57.3 µM (active); in test [3] it was 30.9 µM (active) and 54.9 µM (active) and 51.8 µM (active); in test [4], 44.6 µM (active); in test [5], 28.6 µM (active) and 49.6 µM (active) and 49.3 µM (active); in test [6], 53.8 µM (active) and 46.6 µM (active); with CD38, CD38 (gene 952), 27.8 µM (active) and 43.8 µM (active) and 42.4 µM (active). Moreover, the AC50 in the test with CD40, CD40 (gene 958) is 27.7 µM (active) and 46.1 µM (active) and 45.8 µM (active); in the test with CD69, CD69 (gene 969), 27.4 µM (active) and 40.8 µM (active) and 43.4 µM (active); in [7], 31.2 µM (active) and 54.2 µM (active) and 54.5 µM (active). Besides, the outcome in [1], in test [4] and in test [6] was inactive.

`Clc1ccc(C(Cl)(Cl)Cl)cc1`: the outcome is “inactive” in test [1]; “inactive” in test [3]; “inactive” in test [4]; “inactive” in test [5]; “inactive” in test [6]; “inactive” with CD38, CD38 (gene 952). The outcome with CD40, CD40 (gene 958) was “inactive”; with CD69, CD69 (gene 969), “inactive”; in test [7], “inactive”.

As for `CC(C)C(=O)OCC(C)(C)C(OC(=O)C(C)C)C(C)C` (centres undefined), the result in [1], in test [2], in test [3], in test [4], in [5] and in test [6] was inactive. Moreover, the outcome with CD38, CD38 (gene 952) was “inactive”; with CD40, CD40 (gene 958) it was “inactive”; with CD69, CD69 (gene 969), “inactive”; in test [7], “inactive”.

Take `Oc1c(Cl)c(Cl)c(Cl)c(Cl)c1Cl`: the AC50 is 2.92 µM (active) and 30.4 µM (active) in test [1]; 4.98 µM (active) in [2]; 10.2 µM (active) and 25.5 µM (active) in test [3]; 32.4 µM (active) in test [4]; 20 µM (active) in test [5]; 10.2 µM (active) and 14.6 µM (active) in test [6]. Besides, the AC50 with CD38, CD38 (gene 952) is 27.7 µM (active); with CD40, CD40 (gene 958), 10.2 µM (active) and 24.1 µM (active); in the test with CD69, CD69 (gene 969) it was 10.2 µM (active) and 19.8 µM (active); in [7], 10.2 µM (active) and 33.6 µM (active). For the same compound, the outcome in test [2], in test [4] and in [5] was inactive.

With `C1CC2OC2CC1C1CO1` (centres undefined), the outcome in test [1], in [2], in test [3], in test [4], in [5] and in test [6] was inactive. Moreover, the outcome was “inactive” in the test with CD38, CD38 (gene 952); “inactive” in the test with CD40, CD40 (gene 958); “inactive” with CD69, CD69 (gene 969); “inactive” in test [7].

As to `Cc1ccccc1O`, the outcome in [1] is “inactive”; in test [3], “inactive”; in test [4] it was “inactive”; in test [5], “inactive”; in test [6], “inactive”; in the test with CD38, CD38 (gene 952), “inactive”. The outcome in the test with CD40, CD40 (gene 958) is “inactive”; in the test with CD69, CD69 (gene 969), “inactive”; in test [7] it was “inactive”. Also, the AC50 in test [2] was 3.97 µM (active).

As for `O=S(=O)(O)C(F)(F)C(F)(F)C(F)(F)C(F)(F)C(F)(F)C(F)(F)F`, the result in test [1], in [2], in test [3], in test [4], in test [5] and in [6] was inactive. Further, the outcome in the test with CD38, CD38 (gene 952) was “inactive”; with CD40, CD40 (gene 958), “inactive”; with CD69, CD69 (gene 969), “inactive”; in test [7], “inactive”.

On to `Cc1ccccc1[N+](=O)[O-]`, for which the outcome in test [1], in test [2], in test [3], in test [4], in [5] and in test [6] was inactive. Further, the outcome was “inactive” with CD38, CD38 (gene 952); “inactive” with CD40, CD40 (gene 958); “inactive” with CD69, CD69 (gene 969); “inactive” in test [7].

Regarding `CCOC(=O)C(O)(c1ccc(Cl)cc1)c1ccc(Cl)cc1`, the AC50 in test [1] was 39.1 µM (active); in test [3] it was 28.2 µM (active); in test [4] it was 34 µM (active); in test [5] it was 39.3 µM (active); in [6], 34 µM (active); with CD38, CD38 (gene 952), 29.4 µM (active). The concentration at half-maximal activity (AC50) in the test with CD40, CD40 (gene 958) was 30.4 µM (active); with CD69, CD69 (gene 969) it was 36 µM (active); in test [7], 35.2 µM (active). For the same compound, the result in [2] was inactive.

As to `C=CC(=O)NCNC(=O)C=C`, the outcome in test [1], in test [2], in test [3], in test [4], in [5] and in test [6] was inactive. Besides, the outcome with CD38, CD38 (gene 952) is “inactive”; with CD40, CD40 (gene 958) it was “inactive”; with CD69, CD69 (gene 969) it was “inactive”; in test [7] it was “inactive”.
